{"source": "PubChem BioAssay AID1159580", "about": "(chemical genetic matrix, 2015)", "experiment": "chemical genetic growth profiling, strain panel (AID 1159580);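 further: tested at 20 µM; growth read once vehicle control cultures reached saturation at 30 °C; 1 = growth at the plate median or of vehicle wells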", "conditions": "growth OD", "note": "In all, about 5,500 compounds went through this assay and about 2,000 (36%) were called active. Another 18% or so got no clear call; they are omitted. No stated cut-off is given here; in the data, active means normalized growth mostly below about 0.91 (no sharp cut-off); inconclusive means no clear call, values can overlap the other calls; inactive means mostly above about 0.92. Some of the results follow.", "data": [{"smiles": "CCCCCCCCCCCCC[N+](C)(C)Cc1ccccc1", "values": [{"measurement": "normalized growth", "setting": "S. cerevisiae deletion strains, locus YJR075W, strain HOC1, stronger effect = lower value", "result": "0.0621 (active)"}, {"measurement": "normalized growth", "setting": "S. cerevisiae deletion strains, locus YKL009W, strain mrt4, stronger effect = lower value", "result": "0.102 (active)"}, {"measurement": "normalized growth", "setting": "S. cerevisiae deletion strains, locus YKL068W, stronger effect = lower value", "result": "0.0707 (active)"}, {"measurement": "normalized growth", "setting": "S. cerevisiae deletion strains, locus YKL085W, strain MDH1 (second series), stronger effect = lower value", "result": "0.0622 (active)"}, {"measurement": "normalized growth", "setting": "S. cerevisiae deletion strains, locus YKL085W, strain MDH1, stronger effect = lower value", "result": "0.0622 (active)"}, {"measurement": "normalized growth", "setting": "S. cerevisiae deletion strains, locus YKL160W, strain elf1, stronger effect = lower value", "result": "0.0609 (active)"}, {"measurement": "normalized growth", "setting": "S. cerevisiae deletion strains, locus YKL190W, strain CNB1, stronger effect = lower value", "result": "0.0462 (active)"}, {"measurement": "normalized growth", "setting": "S. cerevisiae deletion strains, locus YKR001C, strain vps1, stronger effect = lower value", "result": "0.0665 (active)"}, {"measurement": "normalized growth", "setting": "S. cerevisiae deletion strains, locus YKR026C, strain gcn3, stronger effect = lower value", "result": "0.0645 (active)"}, {"measurement": "normalized growth", "setting": "S. cerevisiae deletion strains, locus YKR091W, strain srl3, stronger effect = lower value", "result": "0.0591 (active)"}, {"measurement": "normalized growth", "setting": "S. cerevisiae deletion strains, locus YLL001W, strain dnm1, stronger effect = lower value", "result": "0.0643 (active)"}, {"measurement": "normalized growth", "setting": "S. cerevisiae deletion strains, locus YLL026W, stronger effect = lower value", "result": "0.0581 (active)"}, {"measurement": "normalized growth", "setting": "S. cerevisiae deletion strains, locus YLL041C, strain sdh2, stronger effect = lower value", "result": "0.0534 (active)"}, {"measurement": "normalized growth", "setting": "S. cerevisiae deletion strains, locus YLR027C, strain aat2, stronger effect = lower value", "result": "0.0632 (active)"}, {"measurement": "normalized growth", "setting": "S. cerevisiae deletion strains, locus YLR039C, strain RIC1, stronger effect = lower value", "result": "0.0768 (active)"}, {"measurement": "normalized growth", "setting": "S. cerevisiae deletion strains, locus YLR058C, strain SHM2, stronger effect = lower value", "result": "0.0468 (active)"}, {"measurement": "normalized growth", "setting": "S. cerevisiae deletion strains, locus YLR102C, strain apc9, stronger effect = lower value", "result": "0.0591 (active)"}, {"measurement": "normalized growth", "setting": "S. cerevisiae deletion strains, locus YLR113W, strain HOG1, stronger effect = lower value", "result": "0.115 (active)"}, {"measurement": "normalized growth", "setting": "S. cerevisiae deletion strains, locus YLR221C, strain rsa3, stronger effect = lower value", "result": "0.0601 (active)"}, {"measurement": "normalized growth", "setting": "S. cerevisiae deletion strains, locus YLR258W, strain gsy2, stronger effect = lower value", "result": "0.0594 (active)"}, {"measurement": "normalized growth", "setting": "S. cerevisiae deletion strains, locus YLR262C, strain YPT6 (second series), stronger effect = lower value", "result": "0.0813 (active)"}, {"measurement": "normalized growth", "setting": "S. cerevisiae deletion strains, locus YLR262C, strain YPT6, stronger effect = lower value", "result": "0.0988 (active)"}, {"measurement": "normalized growth", "setting": "S. cerevisiae deletion strains, locus YLR268W, strain sec22, stronger effect = lower value", "result": "0.0715 (active)"}, {"measurement": "normalized growth", "setting": "S. cerevisiae deletion strains, locus YLR320W, strain mms22, stronger effect = lower value", "result": "0.0747 (active)"}, {"measurement": "normalized growth", "setting": "S. cerevisiae deletion strains, locus YLR330W, strain CHS5, stronger effect = lower value", "result": "0.0507 (active)"}, {"measurement": "normalized growth", "setting": "S. cerevisiae deletion strains, locus YLR342W, strain FKS1 (second series), stronger effect = lower value", "result": "0.0621 (active)"}, {"measurement": "normalized growth", "setting": "S. cerevisiae deletion strains, locus YLR342W, strain FKS1, stronger effect = lower value", "result": "0.0644 (active)"}, {"measurement": "normalized growth", "setting": "S. cerevisiae deletion strains, locus YLR357W, strain rsc2, stronger effect = lower value", "result": "0.114 (active)"}, {"measurement": "normalized growth", "setting": "S. cerevisiae deletion strains, locus YLR370C, strain arc18, stronger effect = lower value", "result": "0.0615 (active)"}, {"measurement": "normalized growth", "setting": "S. cerevisiae deletion strains, locus YLR371W, strain rom2, stronger effect = lower value", "result": "0.0625 (active)"}, {"measurement": "normalized growth", "setting": "S. cerevisiae deletion strains, locus YLR384C, strain iki3, stronger effect = lower value", "result": "0.0574 (active)"}, {"measurement": "normalized growth", "setting": "S. cerevisiae deletion strains, locus YLR418C, strain cdc73, stronger effect = lower value", "result": "0.0973 (active)"}, {"measurement": "normalized growth", "setting": "S. cerevisiae deletion strains, locus YML016C, strain PPZ1, stronger effect = lower value", "result": "0.0455 (active)"}, {"measurement": "normalized growth", "setting": "S. cerevisiae deletion strains, locus YML032C, strain rad52, stronger effect = lower value", "result": "0.0731 (active)"}, {"measurement": "normalized growth", "setting": "S. cerevisiae deletion strains, locus YML120C, strain ndi1, stronger effect = lower value", "result": "0.0563 (active)"}, {"measurement": "normalized growth", "setting": "S. cerevisiae deletion strains, locus YML124C, strain tub3, stronger effect = lower value", "result": "0.0618 (active)"}, {"measurement": "normalized growth", "setting": "S. cerevisiae deletion strains, locus YMR058W, strain fet3, stronger effect = lower value", "result": "0.064 (active)"}, {"measurement": "normalized growth", "setting": "S. cerevisiae deletion strains, locus YMR078C, strain ctf18, stronger effect = lower value", "result": "0.0768 (active)"}, {"measurement": "normalized growth", "setting": "S. cerevisiae deletion strains, locus YMR125W, strain sto1, stronger effect = lower value", "result": "0.0739 (active)"}, {"measurement": "normalized growth", "setting": "S. cerevisiae deletion strains, locus YMR129W, stronger effect = lower value", "result": "0.0593 (active)"}, {"measurement": "normalized growth", "setting": "S. cerevisiae deletion strains, locus YMR205C, strain PFK2, stronger effect = lower value", "result": "0.0873 (active)"}, {"measurement": "normalized growth", "setting": "S. cerevisiae deletion strains, locus YMR223W, strain ubp8, stronger effect = lower value", "result": "0.0651 (active)"}, {"measurement": "normalized growth", "setting": "S. cerevisiae deletion strains, locus YMR231W, strain pep5, stronger effect = lower value", "result": "0.0683 (active)"}, {"measurement": "normalized growth", "setting": "S. cerevisiae deletion strains, locus YMR307W, strain GAS1, stronger effect = lower value", "result": "0.11 (active)"}, {"measurement": "normalized growth", "setting": "S. cerevisiae deletion strains, locus YNL067W, strain RPL9B, stronger effect = lower value", "result": "0.0494 (active)"}, {"measurement": "normalized growth", "setting": "S. cerevisiae deletion strains, locus YNL071W, strain lat1, stronger effect = lower value", "result": "0.0572 (active)"}, {"measurement": "normalized growth", "setting": "S. cerevisiae deletion strains, locus YNL128W, strain TEP1, stronger effect = lower value", "result": "0.0628 (active)"}, {"measurement": "normalized growth", "setting": "S. cerevisiae deletion strains, locus YNL153C, strain GIM3, stronger effect = lower value", "result": "0.0486 (active)"}, {"measurement": "normalized growth", "setting": "S. cerevisiae deletion strains, locus YNL183C, strain NPR1, stronger effect = lower value", "result": "-0.00105 (active)"}, {"measurement": "normalized growth", "setting": "S. cerevisiae deletion strains, locus YNL209W, strain ssb2, stronger effect = lower value", "result": "0.0596 (active)"}, {"measurement": "normalized growth", "setting": "S. cerevisiae deletion strains, locus YNL233W, strain BNI4, stronger effect = lower value", "result": "0.0559 (active)"}, {"measurement": "normalized growth", "setting": "S. cerevisiae deletion strains, locus YNL248C, strain rpa49, stronger effect = lower value", "result": "0.0866 (active)"}, {"measurement": "normalized growth", "setting": "S. cerevisiae deletion strains, locus YNL250W, strain rad50, stronger effect = lower value", "result": "0.107 (active)"}, {"measurement": "normalized growth", "setting": "S. cerevisiae deletion strains, locus YNL271C, strain bni1, stronger effect = lower value", "result": "0.0664 (active)"}, {"measurement": "normalized growth", "setting": "S. cerevisiae deletion strains, locus YNL298W, strain CLA4, stronger effect = lower value", "result": "0.0607 (active)"}, {"measurement": "normalized growth", "setting": "S. cerevisiae deletion strains, locus YNL307C, strain MCK1, stronger effect = lower value", "result": "0.0673 (active)"}, {"measurement": "normalized growth", "setting": "S. cerevisiae deletion strains, locus YNL322C, strain KRE1 (second series), stronger effect = lower value", "result": "0.0716 (active)"}, {"measurement": "normalized growth", "setting": "S. cerevisiae deletion strains, locus YNR049C, strain mso1, stronger effect = lower value", "result": "0.0569 (active)"}, {"measurement": "normalized growth", "setting": "S. cerevisiae deletion strains, locus YNR052C, strain pop2, stronger effect = lower value", "result": "0.0607 (active)"}, {"measurement": "normalized growth", "setting": "S. cerevisiae deletion strains, locus YOL006C, strain TOP1, stronger effect = lower value", "result": "0.101 (active)"}, {"measurement": "normalized growth", "setting": "S. cerevisiae deletion strains, locus YOL012C, strain htz1", "result": "0.22 (inactive)"}, {"measurement": "normalized growth", "setting": "S. cerevisiae deletion strains, locus YOL147C, strain pex11, stronger effect = lower value", "result": "0.0664 (active)"}, {"measurement": "normalized growth", "setting": "S. cerevisiae deletion strains, locus YOR001W, strain rrp6, stronger effect = lower value", "result": "0.0665 (active)"}, {"measurement": "normalized growth", "setting": "S. cerevisiae deletion strains, locus YOR061W, strain CKA2, stronger effect = lower value", "result": "0.0452 (active)"}, {"measurement": "normalized growth", "setting": "S. cerevisiae deletion strains, locus YOR069W, strain VPS5, stronger effect = lower value", "result": "0.0467 (active)"}, {"measurement": "normalized growth", "setting": "S. cerevisiae deletion strains, locus YOR070C, strain gyp1, stronger effect = lower value", "result": "0.0668 (active)"}, {"measurement": "normalized growth", "setting": "S. cerevisiae deletion strains, locus YOR080W, strain dia2, stronger effect = lower value", "result": "0.0657 (active)"}, {"measurement": "normalized growth", "setting": "S. cerevisiae deletion strains, locus YOR083W, strain WHI5, stronger effect = lower value", "result": "0.0673 (active)"}, {"measurement": "normalized growth", "setting": "S. cerevisiae deletion strains, locus YOR106W, strain vam3, stronger effect = lower value", "result": "0.0651 (active)"}, {"measurement": "normalized growth", "setting": "S. cerevisiae deletion strains, locus YOR136W, strain idh2, stronger effect = lower value", "result": "0.0728 (active)"}, {"measurement": "normalized growth", "setting": "S. cerevisiae deletion strains, locus YOR144C, strain elg1, stronger effect = lower value", "result": "0.0629 (active)"}, {"measurement": "normalized growth", "setting": "S. cerevisiae deletion strains, locus YOR184W, strain ser1, stronger effect = lower value", "result": "0.0779 (active)"}, {"measurement": "normalized growth", "setting": "S. cerevisiae deletion strains, locus YOR231W, strain MKK1, stronger effect = lower value", "result": "0.103 (active)"}, {"measurement": "normalized growth", "setting": "S. cerevisiae deletion strains, locus YOR265W, strain rbl2, stronger effect = lower value", "result": "0.0552 (active)"}, {"measurement": "normalized growth", "setting": "S. cerevisiae deletion strains, locus YOR270C, strain vph1, stronger effect = lower value", "result": "0.0971 (active)"}, {"measurement": "normalized growth", "setting": "S. cerevisiae deletion strains, locus YOR290C, strain snf2, stronger effect = lower value", "result": "0.0603 (active)"}, {"measurement": "normalized growth", "setting": "S. cerevisiae deletion strains, locus YOR316C, strain cot1, stronger effect = lower value", "result": "0.0576 (active)"}, {"measurement": "normalized growth", "setting": "S. cerevisiae deletion strains, locus YPL051W, strain arl3, stronger effect = lower value", "result": "0.0609 (active)"}, {"measurement": "normalized growth", "setting": "S. cerevisiae deletion strains, locus YPL055C, strain LGE1, stronger effect = lower value", "result": "0.0695 (active)"}, {"measurement": "normalized growth", "setting": "S. cerevisiae deletion strains, locus YPL078C, strain atp4, stronger effect = lower value", "result": "0.0642 (active)"}, {"measurement": "normalized growth", "setting": "S. cerevisiae deletion strains, locus YPL106C, strain sse1, stronger effect = lower value", "result": "0.0953 (active)"}, {"measurement": "normalized growth", "setting": "S. cerevisiae deletion strains, locus YPL240C, strain hsp82, stronger effect = lower value", "result": "0.0558 (active)"}, {"measurement": "normalized growth", "setting": "S. cerevisiae deletion strains, locus YPL256C, strain CLN2, stronger effect = lower value", "result": "0.111 (active)"}, {"measurement": "normalized growth", "setting": "S. cerevisiae deletion strains, locus YPR119W, strain clb2, stronger effect = lower value", "result": "0.0637 (active)"}, {"measurement": "normalized growth", "setting": "S. cerevisiae deletion strains, locus YPR141C, strain kar3, stronger effect = lower value", "result": "0.0734 (active)"}, {"measurement": "normalized growth", "setting": "S. cerevisiae deletion strains, locus YPR163C, strain tif3, stronger effect = lower value", "result": "0.0705 (active)"}, {"measurement": "normalized growth", "setting": "S. cerevisiae deletion strains, locus YPR167C, strain met16, stronger effect = lower value", "result": "0.063 (active)"}, {"measurement": "normalized growth", "setting": "S. cerevisiae deletion strains, strain wtn01, stronger effect = lower value", "result": "0.067 (active)"}, {"measurement": "normalized growth", "setting": "S. cerevisiae strains, strain wild type, stronger effect = lower value", "result": "0.0467 (active)"}]}]}
